# Measurements reported in the supplement of paper PMC9135407.
# Values joined by “and” are separate entries in the source; they are usually repeats but may differ in a detail not shown here. Equal entries are not always repeated. Structures can show the parent of a compound that is named as a salt. Out of some 5,800 compounds screened, about 620 (11%) showed activity. For the sample, actives were picked, then their nearest neighbours and some compounds at random. Unmarked numbers belong to inactive results.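 Rule for the calls: active = score above a cut-off or among the top three wells of a plate; in these data no inactive exceeds 0.85.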
# Tested on: primary human hepatic stellate cells (donor 1)
# Experiment: scaled lipid accumulation score (0 = DMSO-like, 1 = nortriptyline-like); higher = stronger HSC inactivation (lipid re-accumulation), active = hit call of the paper
# Details: 48 h
# [1] = library stock concentration: 10 mM
# [2] = library stock concentration: 400 uM
# [3] = library stock concentration: 2 mM
# [4] = library stock concentration: 3.33 mM
# [5] = library stock concentration: 1 mM
structure (smiles),measurement,setting,value
C[C@]12CC[C@@H]3c4ccc(O)cc4CC[C@H]3[C@@H]1C[C@H](O)[C@@H]2O,scaled lipid accumulation score,[1],≤ 0
O=C1CCC(c2ccc(-n3ccnc3)cc2)=NN1 [Imazodan],scaled lipid accumulation score,[1],≤ -0.07
CC(C)n1cnc2c(NCc3ccccc3)nc(NCCCO)nc21 [Bohemine],scaled lipid accumulation score,library stock concentration: 80 uM,≤ -0.001
same,scaled lipid accumulation score,[2],≤ -0.001
same,scaled lipid accumulation score,[3],≤ -0.001
same,scaled lipid accumulation score,[4],≤ 0
same,scaled lipid accumulation score,[1],0.099
Cc1cc(OCc2nnc(SC3CCCC3)n2-c2cccnc2)ccc1-c1ccc(S(C)(=O)=O)cc1,scaled lipid accumulation score,[4],0.619
same,scaled lipid accumulation score,[1],0.187
CN(C)[C@@H]1C(O)=C(C(=O)NCN2CCCC2)C(=O)[C@@]2(O)C(O)=C3C(=O)c4c(O)cccc4[C@@](C)(O)[C@H]3C[C@@H]12,scaled lipid accumulation score,[1],≤ 0
CN(C)[C@@H]1C(O)=C(C(=O)NCN2CCCC2)C(=O)[C@@]2(O)C(O)=C3C(=O)c4c(O)cccc4[C@@](C)(O)[C@H]3C[C@@H]12 [Rolitetracycline],scaled lipid accumulation score,,≤ 0
CC(=O)N(OCc1ccccc1)[C@H]1c2cc(C#N)ccc2OC(C)(C)[C@H]1O,scaled lipid accumulation score,[1],≤ 0
N[C@@H]1CCN(O)C1=O,scaled lipid accumulation score,[1],≤ 0
CCCCCCCCCCCCCCCC(=O)NC[C@@H](C)O [R-Palmitoyl-(2-methyl) Ethanolamide],scaled lipid accumulation score,[5],≤ 0
COc1ccc2cc1Oc1ccc(cc1)C[C@H]1c3c(cc4c(c3Oc3cc5c(cc3OC)CCN(C)[C@@H]5C2)OCO4)CCN1C [Cepharanthine] [listing 1 of 2 here],scaled lipid accumulation score,[1],0.689
COc1ccc2cc1Oc1ccc(cc1)C[C@H]1c3c(cc4c(c3Oc3cc5c(cc3OC)CCN(C)[C@@H]5C2)OCO4)CCN1C [Cepharanthine] [listing 2 of 2 here],scaled lipid accumulation score,[1],0.944 (active)
COc1ccc2c(c1OC)C(=O)O[C@@H]2[C@H]1c2c(cc3c(c2OC)OCO3)CCN1C [Noscapine hydrochloride],scaled lipid accumulation score,library stock concentration: 4.4 mM,0.008
same,scaled lipid accumulation score,[1],0.011 and 0.074
COc1ccc2c(c1OC)C(=O)O[C@@H]2[C@H]1c2c(cc3c(c2OC)OCO3)CCN1C [Noscapine hydrchloride],scaled lipid accumulation score,[1],≤ -0.055
COc1ccc2cc1Oc1ccc(cc1)C[C@H]1c3cc(c(OC)cc3CCN1C)Oc1c(OC)c(OC)cc3c1[C@H](C2)N(C)CC3 [Tetrandine],scaled lipid accumulation score,library stock concentration: 8 mM,0.535
COc1cc2c(cc1OC)[C@@H]1Cc3ccc(OC)c(OC)c3CN1CC2 [Rotundine],scaled lipid accumulation score,[4],≤ 0
same,scaled lipid accumulation score,[1],≤ 0
COc1cc2c3cc1Oc1cc(ccc1O)C[C@@H]1c4c(cc(OC)c(O)c4Oc4ccc(cc4)C[C@@H]3N(C)CC2)CC[N+]1(C)C [Tubocurarine chloride],scaled lipid accumulation score,library stock concentration: 3.1 mM,≤ 0
COc1ccc2cc1Oc1ccc(cc1)C[C@@H]1c3c(cc4c(c3Oc3cc5c(cc3OC)CCN(C)[C@H]5C2)OCO4)CCN1C [Cepharanthine],scaled lipid accumulation score,[4],1.03 (active)
COc1ccc2cc1Oc1ccc(cc1)C[C@H]1c3cc(c(OC)cc3CCN1C)Oc1c(OC)c(OC)cc3c1[C@H](C2)N(C)CC3 [Tetrandrine],scaled lipid accumulation score,,0.685
same,scaled lipid accumulation score,[4],0.783
same,scaled lipid accumulation score,[1],0.45
COc1cc2c3cc1Oc1c(OC)c(OC)cc4c1[C@@H](Cc1ccc(OC(=O)c5ccc([N+](=O)[O-])cc5)c(c1)Oc1ccc(cc1)C[C@@H]3N(C)CC2)N(C)CC4 [E6 berbamine],scaled lipid accumulation score,library stock concentration: 6.6 mM,0.933 (active)
COc1cc2c(c(OC)c1OC)-c1c(cc3c(c1OC)OCO3)CC(C)C(C)C2 (stereo not drawn) [Schisandrin B (Sch B)],scaled lipid accumulation score,[4],≤ 0
same,scaled lipid accumulation score,[1],≤ -0.001
COc1ccc2c(c1OC)C(=O)O[C@@H]2[C@H]1c2c(cc3c(c2OC)OCO3)CCN1C [Noscapine],scaled lipid accumulation score,,≤ 0
Cc1cc(C(N)=O)ccc1-n1c(CCC(=O)O)ccc1-c1ccc(-n2ccnc2)cc1,scaled lipid accumulation score,[4],≤ -0.009
same,scaled lipid accumulation score,[1],≤ 0
"O=C(O)c1ccc2c(c1)CCCC2 [5,6,7,8-tetrahydro-2-Naphthoic Acid]",scaled lipid accumulation score,[5],≤ 0
CS(=O)(=O)c1ccc(Cn2c3c(c4cc(F)cc(F)c42)CCCC3CC(=O)O)cc1 (stereo not drawn),scaled lipid accumulation score,[1],≤ -0.006
O=C(O)c1ccc2c(c1)nc(Nc1cccc(Cl)c1)c1ccncc12,scaled lipid accumulation score,[2],≤ -0.005
same,scaled lipid accumulation score,[3],≤ -0.005
same,scaled lipid accumulation score,[1],≤ -0.005
O=C(O)c1ccc2c(c1)nc(Nc1cccc(Cl)c1)c1ccncc12 [CX-4945 (Silmitasertib)],scaled lipid accumulation score,[4],≤ 0
same,scaled lipid accumulation score,[1],≤ 0
OC[C@H]1O[C@H]([S-])[C@H](O)[C@@H](O)[C@@H]1O.[Au+] [Aurothioglucose],scaled lipid accumulation score,library stock concentration: 5.1 mM,0.336
same,scaled lipid accumulation score,[1],0.397
"Oc1cc(O)c2c(c1)O[C@H](c1ccc(O)c(O)c1)[C@@H](O)C2 (racemic) [Catechin-(+,-) hydrate]",scaled lipid accumulation score,,≤ 0
CCCCCCCCCCCCCCCCOCC(CO)OC (stereo not drawn) [1-Hexadecyl-2-O-methyl-glycerol],scaled lipid accumulation score,[5],0.003
"CCCCC(C)(C)[C@H](O)C=C[C@H]1[C@H](O)CC(=O)[C@@H]1CCCCCCC(=O)O [16,16-dimethyl Prostaglandin E1]",scaled lipid accumulation score,[5],≤ 0
CCC(O)/C=C/C=O (stereo not drawn) [4-hydroxy Hexenal],scaled lipid accumulation score,[5],≤ 0
CCCCC[C@H](O)/C=C/[C@H]1[C@H](O)CC(=O)[C@@H]1CCCCCCC(=O)NCCO [Prostaglandin E1 Ethanolamide],scaled lipid accumulation score,[5],≤ 0
O=c1cc(-c2ccc(O)cc2)oc2cc(O[C@@H]3O[C@H](CO)[C@@H](O)[C@H](O)[C@H]3O)cc(O)c12 [Cosmosiin],scaled lipid accumulation score,[1],0.333
CC(C)=CCC/C(C)=C\CO [Nerol],scaled lipid accumulation score,[1],≤ 0
CC(C)=CCC/C(C)=C/CC/C(C)=C/CC[C@]1(C)CCc2cc(O)c(C)c(C)c2O1 [.gamma.-Tocotrienol],scaled lipid accumulation score,[5],≤ 0
CC12CC3CC(C)(C1)CC(N)(C3)C2 [Memantine hydrochloride],scaled lipid accumulation score,library stock concentration: 9.3 mM,0.689
same,scaled lipid accumulation score,[1],0.344 and 0.653 and 0.597
CC12CC3CC(C)(C1)CC(N)(C3)C2.Cl [Memantine hydrochloride],scaled lipid accumulation score,[1],1.05 (active)
CC12CC3CC(C)(C1)CC(N)(C3)C2 [Memantine Hydrochloride],scaled lipid accumulation score,,0.399
NC12CC3CC(CC(C3)C1)C2 [Symmetrel],scaled lipid accumulation score,[1],0.158
CC12CC3CC(C)(C1)CC(N)(C3)C2 [Memantine HCl],scaled lipid accumulation score,[4],0.012
same,scaled lipid accumulation score,[1],0.415
NC12CC3CC(CC(C3)C1)C2 [Adamantamine fumarate],scaled lipid accumulation score,,0.029
CC12CC3CC(C)(C1)CC(N)(C3)C2,scaled lipid accumulation score,[1],0.869 (active)
NC12CC3CC(CC(C3)C1)C2 [Amantadine hydrochloride],scaled lipid accumulation score,[1],0.29 and 0.659
same,scaled lipid accumulation score,library stock concentration: 10.7 mM,0.031
NC12CC3CC(CC(C3)C1)C2 [Amantadine HCl],scaled lipid accumulation score,[4],≤ 0
same,scaled lipid accumulation score,[1],0.042
